# Where a name gives a salt, the structure may show the parent alone.
# System: HeLa
# Assay: nuclear count per well, robust Z-score vs DMSO; higher = more cells (less toxicity)
# Conditions: 10 µM; 6 h
# 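Also: Hoechst-stained nuclei counted by automated confocal imaging of four fields per well in 384-well plates, with the robust Z-score based on the per-plate DMSO median and robust SD.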
row,SMILES,nuclear count per well
1,"CCCCCCCCCCCCC/C=C/[C@@H](O)[C@H](CO)N(C)C [N,N-Dimethylsphingosine]",-0.832
2,COC(=O)[C@@H]1[C@H]2C[C@H]3c4[nH]c5ccccc5c4CCN3C[C@@H]2CC[C@@H]1O [Yohimbine],1.44
3,CC(=O)N[C@@H](CS)C(=O)O [Acetylcysteine],0.695
4,Cc1cn(-c2cc(NC(=O)c3ccc(C)c(Nc4nccc(-c5cccnc5)n4)c3)cc(C(F)(F)F)c2)cn1 [Nilotinib],-0.24
5,O=C1OCCN1/N=C/c1ccc([N+](=O)[O-])o1 [Furazolidone],1.68
6,CCC(C)[C@H](NS(=O)(=O)c1cccc2ccccc12)C(=O)N[C@H](C=O)Cc1c[nH]c2ccccc12 (stereo partly specified),1.27
7,NCCCC[C@H](N[C@@H](CCc1ccccc1)C(=O)O)C(=O)N1CCC[C@H]1C(=O)O [Lisinopril Dihydrate],0.697
8,CCCCC/C=C\C\C=C/C=C/C=C/CC(=O)CCCC(=O)O [5-Ketoeicosatetraenoic acid],-0.142
9,CC[C@@H]1C(=O)OC[C@@H]1Cc1cncn1C,0.99
10,CCCCC[C@H](O)/C=C/[C@@H]1[C@H]2C/C(=C/CCCC(=O)O)O[C@H]2C[C@H]1O [Prostaglandin I2],-0.728
11,CCCCCCCCCCCCC/C=C/[C@@H](O)[C@H](CO)NCCCCCCCC [C8 Ceramine],0.668
12,CCN1CCN(C(=O)N[C@@H](C(=O)N[C@@H]2C(=O)N3[C@@H]2SC(C)(C)[C@@H]3C(=O)O)c2ccccc2)C(=O)C1=O [Piperacillin],1.26
13,COc1ccc2cc([C@H](C)C(=O)O)ccc2c1 [Naproxen],0.253
14,CN(C)CCOC(c1ccc(Cl)cc1)c1ccccn1 (stereo unspecified) [Carbinoxamine Maleate],0.505
15,CC(=O)N[C@H]1[C@H]([C@H](O)[C@H](O)CO)OC(C(=O)O)=C[C@@H]1NC(=N)N [Zanamivir],0.491
16,CNC[C@H](O)c1cccc(O)c1 [Phenylephrine],-0.74

row,SMILES,nuclear count per well
1,CN[C@H](CC(C)C)C(=O)N[C@H]1C(=O)N[C@@H](CC(N)=O)C(=O)N[C@H]2C(=O)N[C@H]3C(=O)N[C@H](C(=O)N[C@H](C(=O)O)c4cc(O)cc(O)c4-c4cc3ccc4O)[C@H](O)c3ccc(c(Cl)c3)Oc3cc2cc(c3O[C@@H]2O[C@H](CO)[C@@H](O)[C@H](O)[C@H]2O[C@H]2C[C@](C)(N)[C@H](O)[C@H](C)O2)Oc2ccc(cc2Cl)[C@H]1O,1.53
2,CC(=O)OCC(=O)[C@@]12OC(C)(C)O[C@@H]1C[C@H]1[C@@H]3C[C@H](F)C4=CC(=O)C=C[C@]4(C)[C@@]3(F)[C@@H](O)C[C@@]12C [Fluocinonide],-1.03
3,CN1CCC(=C2c3ccccc3CC(=O)c3sccc32)CC1 [Ketotifen Fumarate],-0.314
4,COc1cc2ncnc(Nc3ccc(F)c(Cl)c3)c2cc1OCCCN1CCOCC1 [Gefitinib],-1.31
5,COc1ccccc1OCC(O)CN1CCN(CC(=O)Nc2c(C)cccc2C)CC1 (stereo unspecified) [Ranolazine dihydrochloride],1.21
6,CC1=Nc2ccc(Cl)cc2S(=O)(=O)N1 [Diazoxide],0.862
7,CCc1c2c(nc3ccc(OC(=O)N4CCC(N5CCCCC5)CC4)cc13)-c1cc3c(c(=O)n1C2)COC(=O)[C@]3(O)CC,-1.03
8,CCN(CC)CCNC(=O)c1ccc(N)cc1,0.801
9,CCCCC/C=C\C[C@H](O)/C=C/C=C\C/C=C\CCCC(=O)O,0.23
10,CNS(=O)(=O)CCc1ccc2[nH]cc(C3CCN(C)CC3)c2c1,-0.5
11,CC(C)(C)NC[C@H](O)COc1cccc2c1CCCC2=O,-0.231
12,COc1ccc(-n2c(SCCCN3C(=O)c4cccc5cccc(c45)C3=O)nnc2-c2ccncc2)cc1,0.424
13,CC[C@H]1OC(=O)[C@H](C)[C@@H](O[C@H]2C[C@@](C)(OC)[C@@H](O)[C@H](C)O2)[C@H](C)[C@@H](O[C@@H]2O[C@H](C)C[C@H](N(C)C)[C@H]2O)[C@](C)(O)C[C@@H](C)C(=O)[C@H](C)[C@@H](O)[C@]1(C)O [Erythromycin],0.151
14,COC(=O)N[C@H](C(=O)N[C@@H](Cc1ccccc1)[C@@H](O)CN(Cc1ccc(-c2ccccn2)cc1)NC(=O)[C@@H](NC(=O)OC)C(C)(C)C)C(C)(C)C [Atazanavir],0.325
15,CCC[C@H](N[C@H]1CCc2cc(F)cc(F)c2C1)C(=O)Nc1cn(C(C)(C)CNCC(C)(C)C)cn1,2.56

# Source: the supplement of paper PMC9844399
